Screens (PubChem BioAssay)
Compounds with a hit are over-represented: about 0.34% of the library has one in this group of screens.
Tb PGK inh – T. brucei PGK inhibition; actives 0.043% (n = 380,000); P07378; PGK/GAPDH coupled, Kinase-Glo luminescence, 60 min; Potency, µM (doses to about 57.5 µM), for inactives: at the top dose activity change, negative = inhibition, hits mostly inhibitors; AID 602233; note: potency is the fitted concentration of half-maximal effect; % is set by controls: 0 for no effect and ±100 for the full control effect; nearly all actives have a fitted effect of over 60% in size
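Luminescent ATP detection (Kinase-Glo Plus) follows a 60-minute room-temperature incubation, with wells lacking PGK as controls. Buffer: 100 mM TEA (pH 7.6), 5 mM MgCl2, 0.01% Tween-20. Coupling enzyme GAPDH (100 nM final) supplies unstable 1,3-BPG in-well.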
Pin1 inhibitor – inhibitors of human Pin1 | Q13526 | Pin1 FP peptide displacement, HiFluor488, 10 min | Potency, µM (highest dose often 115 µM), for inactives: top-dose activity, negative = inhibition, actives largely listed as inhibitors | actives 0.009% (n = 390,000) | AID 504891; active = well fitted inhibition curve with a large enough effect in the polarisation, with a control signal flat, not every such curve was filed as active; inconclusive = small, poorly fitted or top-dose-only effect, or effect the other way, or a change in a side signal; inactive = no such curve, though single readings can be large or run the other way; the % refers to the polarisation; note: potency is the fitted concentration of half-maximal effect; % is set by controls: 0 for no effect and ±100 for the full control effect
Target sequence (Q13526 whole entry, looked up): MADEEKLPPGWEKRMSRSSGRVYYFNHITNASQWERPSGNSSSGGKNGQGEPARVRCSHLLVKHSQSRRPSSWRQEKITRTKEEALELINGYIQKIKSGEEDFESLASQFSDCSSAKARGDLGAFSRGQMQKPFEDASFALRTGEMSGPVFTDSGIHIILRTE
Chronic BCR inh – inhibitors of chronic active B-cell receptor signaling; ABC-DLBCL IkBa-CBG/CBR reporter, luminescence ratio, 4 h; Potency, µM (highest dose often 46.1 µM), for the others: top-dose activity change, negative = inhibition, hits mostly inhibitors; AID 493014; actives 0.05% (n = 340,000); active = well fitted inhibition curve with a large enough effect in the signal ratio, with a control signal flat, not every such curve was filed as active; inconclusive = small, poorly fitted or top-dose-only effect, or effect the other way, or a change in a side signal; the % refers to the signal ratio;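 note: potency is the fitted concentration of half-maximal effect; plate controls were basal doxycycline-induced cells for no effect and cells given 10 µM MG132 for full effect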
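Compounds up to 46 uM were incubated four hours with TMD8 cells whose green CBG68 luciferase is fused to IkappaBalpha; red CBR luminescence normalised the signal, and concentration-effect curves were fitted to fusion, red and ratio data.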
PI4K2A inh – inhibitors of human PI4K2A | Q9BTU6 | purified PI4K2A, ADP-Glo luminescence, 1 h; active compounds read low | activity change, negative = inhibition, % at 76.9 µM | actives 0.13% (n = 420,000); in the data active = activity change below about -50%; inconclusive = mostly about -30% to -49%;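 note: -100% = wells without enzyme as full effect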
Target sequence (Q9BTU6 whole entry, looked up): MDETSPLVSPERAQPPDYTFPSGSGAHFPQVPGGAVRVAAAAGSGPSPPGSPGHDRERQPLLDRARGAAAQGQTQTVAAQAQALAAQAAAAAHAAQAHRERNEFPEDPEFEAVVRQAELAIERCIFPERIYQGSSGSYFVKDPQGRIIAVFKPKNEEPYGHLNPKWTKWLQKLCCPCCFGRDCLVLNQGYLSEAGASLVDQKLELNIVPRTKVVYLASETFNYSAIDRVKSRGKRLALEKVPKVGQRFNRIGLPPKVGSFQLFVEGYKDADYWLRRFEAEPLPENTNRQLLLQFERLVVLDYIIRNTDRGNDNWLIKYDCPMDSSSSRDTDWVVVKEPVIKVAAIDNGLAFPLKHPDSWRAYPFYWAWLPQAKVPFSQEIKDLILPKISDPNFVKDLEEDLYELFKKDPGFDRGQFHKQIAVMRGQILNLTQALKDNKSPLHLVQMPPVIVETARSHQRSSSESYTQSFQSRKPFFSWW
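In this quantitative HTS, ADP production by PI4K2A was quantified luminescently after 1 h at ambient temperature; 100 microM adenosine served as plate-quality control.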
Tb PFK inh-1 – T. brucei PFK enzyme inhibition; AID 485367; O15648; actives 0.17% (n = 330,000); Potency, µM (top dose mostly 57.5 µM), inactives show at the top dose activity, negative = inhibition, usual class: inhibitors; T. brucei PFK, ADP-Glo luminescence;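 note: potency is the fitted concentration of half-maximal effect; 0% = uninhibited 1x PFK enzyme wells and -100% = no-enzyme wells; nearly all actives have a fitted effect of over 60% in size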
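1.25 nM PFK with 0.5 mM F6P and 0.1 mM ATP in 0.1 M TEA pH 8.0, 5 mM MgCl2, incubated 45 min at room temperature; ADP measured by ADP-Glo luminescence; compounds titrated up to 57 uM.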
Tb PFK KinaseGlo – orthogonal confirmation of T. brucei phosphofructokinase inhibitors; shares compounds with Tb PFK inh-1; Tb PFK enzyme, ATP depletion, Kinase-Glo Plus luminescence; Potency, µM (titrated, usually from 57.5 µM), without a hit: at the top dose inhibition; actives 47% (n = 1,100); AID 504636; calls by dose curve; note: potency is the fitted concentration of half-maximal effect; nearly all actives have a fitted effect of over 60% in size
Tb PFK inh-2 – validation of T. brucei phosphofructokinase inhibitors | shares compounds with Tb PFK inh-1 | Potency, µM (series often up to 57.5 µM), for inactives: top-dose activity change, negative = inhibition, hits mostly inhibitors | purified T. brucei PFK, ADP-Glo luminescence, 45 min | actives 41% (n = 1,100);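 note: potency is the fitted concentration of half-maximal effect; plate controls were full PFK enzyme control for no effect and no enzyme control for full effect; nearly all actives have a fitted effect of over 60% in size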
* hit, by the source's call; i = inactive; ? = inconclusive; . = no result given. Unless noted, calls come from the whole dose curve; as a rule, active = well fitted curve in the direction sought with a large enough effect; inconclusive = small, poorly fitted or top-dose-only effect, or another doubt; inactive = no such curve, though single readings can be large; an effect the other way counts as inactive or inconclusive.

SMILES | Tb PGK inh | Pin1 inhibitor | Chronic BCR inh | PI4K2A inh | Tb PFK inh-1 | Tb PFK KinaseGlo | Tb PFK inh-2
CC(C)N(C(=O)CSc1nnc(CNc2ccc(F)cc2)o1)C(C)C | 6.4% | ? | -0.2% | 6.2 | 16.9µM* | ? | ?
NC(=O)C1CCN(c2nc(-c3ccc(-c4ccccc4)cc3)cs2)CC1 | . | -2.0% | . | . | . | . | .
COc1ccccc1NC(=O)C(OC(=O)CNC(=O)c1ccccc1)c1ccccc1 (centres undefined) | . | 4.7% | . | . | . | . | .
CCOc1ccc(NC(=O)CCS(=O)(=O)c2ccc(Br)cc2)cc1 | ? | 1.2% | -2.3% | -7.0 | 15.1µM* | 2.69µM* | 4.78µM*
CC(C)n1ncc2c(C(=O)Nc3ccc(S(C)(=O)=O)cc3)cc(C3CC3)nc21 | -9.6% | -4.7% | 0.5% | 1.8 | ? | . | .
O=C(O)c1ccc(Nc2ncnc3c2cnn3Cc2ccccc2)cc1 | 2.8% | 7.3% | -7.4% | 2.7 | ? | ? | ?
COc1cc(-c2nnc(SCC(=O)NC(C)C)o2)cc(OC)c1OC | -6.5% | 0.9% | . | -9.0 | . | . | .
O=C(NCCCN1CCCC1=O)c1cc(NS(=O)(=O)c2ccc(F)cc2)cc(NS(=O)(=O)c2ccc(F)cc2)c1 | -5.2% | 0.4% | 7.7% | 6.0 | 8.49µM* | 3.79µM* | 6.75µM*
CN1CCN(c2ccc([N+](=O)[O-])cc2Cl)CC1 | 1.0% | -3.5% | 6.9% | 5.3 | -2.8% | . | .
O=C(CCOCCOCCOCCOCCC(=O)Nc1c(I)cc(I)c(C(=O)O)c1I)Nc1c(I)cc(I)c(C(=O)O)c1I | . | . | . | -5.8 | . | . | .
Cc1ccc(S(=O)(=O)Oc2ccc(/C=N/N=C3/NC(=O)C(CC(=O)O)S3)cc2)cc1 (centres undefined) | -6.0% | 3.4% | -2.9% | -1.4 | 4.0% | . | .
CCOC(=O)C1=C(N)OC2=C(C(=O)CC(C)(C)C2)C1c1cc(CSc2nnnn2C)cs1 (centres undefined) | 9.4% | -2.3% | 1.9% | -3.3 | ? | -1.2% | 1.4%
Cc1c(C)c2c(c(C)c1OC(=O)CCC(=O)OCCO)CC[C@@](C)(CCC[C@H](C)CCC[C@H](C)CCCC(C)C)O2 | . | . | . | -4.5 | . | . | .
CN1[C@@H]2CC[C@H]1CC(NC(=O)n1c(=O)[nH]c3ccccc31)C2 (some centres undefined) | . | . | . | 1.1 | . | . | .
COCCCc1cc(F)c(S(=O)(=O)N2CCN(S(=O)(=O)c3ccc4c(c3)OCCO4)CC2)cc1F | . | -1.9% | . | . | . | . | .
O=C(CNc1ccc(Br)cc1)Nc1ccc(S(=O)(=O)N2CCCCC2)cc1 | -7.7% | . | . | -3.9 | . | . | .
COc1cc(SSc2cc(OC)cc([N+](=O)[O-])c2N)c(N)c([N+](=O)[O-])c1 | . | -12.7% | ? | -12.6 | 3.38µM* | 2.39µM* | 2.69µM*
CC(C)c1c(Cl)c(O)c(-c2ccccc2)c(=O)n1-c1ccc(F)cc1 | -3.9% | -0.9% | 0.0% | -9.0 | ? | ? | ?
Cc1ccccc1C(=O)N1CC/C(=N\OS(=O)(=O)O)c2ccc(Cl)cc21 | . | . | . | -2.4 | . | . | .
Cc1ccc(C(=O)N2CCCCC2)cc1NC1=C(Cl)C(=O)N(Cc2ccccc2)C1=O | -5.2% | 34.9% | ? | -2.0 | -6.7% | . | .
CSC(=NC#N)N1CCN(c2cccc(Cl)c2)CC1 | -0.7% | 1.5% | -21.6% | -2.9 | 16.9µM* | 21.3µM* | 10.7µM*
Cc1cc2c(s1)c1cnn(Cc3cccc4cccnc34)c(=O)c1n2C | . | 2.7% | . | . | . | . | .
COC(=O)c1cccc(NC(=O)Cc2coc3cc(OC)ccc23)c1 | . | 3.4% | ? | 3.0 | -2.8% | . | .
Nc1cc(=O)[nH]c(SCC(=O)Nc2ccc(F)c(Cl)c2)n1 | 1.2% | 2.9% | ? | -3.7 | ? | ? | 30.1µM*
O=C1NS(=O)c2cc([N+](=O)[O-])cc([N+](=O)[O-])c21 (centres undefined) | -7.5% | 0.2% | 3.0% | -3.7 | 1.7% | . | .
SMILES | Tb PGK inh | Pin1 inhibitor | Chronic BCR inh | PI4K2A inh | Tb PFK inh-1 | Tb PFK KinaseGlo | Tb PFK inh-2
Cc1ccc(NC2c3ncccc3C(=O)N2Cc2cccs2)cc1C (centres undefined) | 3.0% | 0.7% | -0.1% | -2.6 | ? | 19.9% | -19.6%
Brc1cccc(OCCOCCn2ccnc2)c1 | -7.0% | 1.7% | ? | 1.2 | -21.9% | . | .
CC(C)n1ncc2c(C(=O)Nc3ccc(S(N)(=O)=O)cc3)cc(C3CC3)nc21 | -7.6% | 7.2% | ? | 7.2 | ? | -33.1% | ?
S=C(NCCCN(Cc1ccc(Cl)c(Cl)c1)c1ccc(Br)cn1)NCCc1cnc[nH]1 | . | -4.0% | . | . | . | . | .
CCOc1cc(/C=C\[N+](=O)[O-])ccc1OCC(=O)N1CCOCC1 | -10.9% | 8.4% | 1.8% | -1.3 | ? | -33.6% | ?
O=C1CCCc2c(O)cccc21 | . | . | . | -3.7 | . | . | .
O=C(COC(=O)c1cccc(S(=O)(=O)N2CCc3ccccc3C2)c1)NCc1ccco1 | -1.1% | 0.3% | 1.3% | -2.8 | 10.7µM* | 11.0% | ?
COc1ccc(C(=O)OCC(=O)NCc2ccco2)cc1OC | -27.9% | ? | ? | -5.8 | ? | ? | ?
CCOC(=O)c1ccc(O)c(O)c1 | . | . | . | -1.4 | . | . | .
O=C1CCc2cc(S(=O)(=O)Nc3ccccn3)ccc2N1 | . | -9.5% | . | . | . | . | .
C#CC(C)(CC)OC(=O)c1ccccc1C(=O)O (centres undefined) | . | . | . | 1.7 | . | . | .
CCOc1ccc(C(=O)OCC(=O)NCc2ccco2)cc1OCC | -9.6% | 4.0% | 4.1% | -7.3 | ? | ? | -15.1%
CC(=O)NC1=NN(C(C)=O)C(C)(c2ccccc2)S1 (centres undefined) | -4.8% | 1.8% | 0.4% | -0.5 | ? | 1.2% | -0.9%
CCN(CC)c1ccc(NC2=C(Cl)C(=O)c3ccccc3C2=O)cc1 | -8.2% | 1.8% | ? | -22.1 | ? | 7.8% | -9.2%
O=S1(=O)N=C(Oc2ccc(Br)cc2)c2ccccc21 | . | -1.4% | . | . | . | . | .
CC1Sc2ccc(S(=O)(=O)CCC(=O)N3CCN(c4cccc(Cl)c4)CC3)cc2NC1=O (centres undefined) | -2.5% | 17.4% | -3.1% | -0.7 | ? | . | .
COc1cccc(S(=O)(=O)N2CCN(S(=O)(=O)c3ccc4c(c3)OCCO4)CC2)c1 | . | -1.1% | . | . | . | . | .
O=C1/C(=C/c2ccco2)SC(=S)N1c1cccnc1 | ? | . | 0.1% | -26.1 | ? | 4.26µM* | 7.57µM*
Cc1oc(=O)c(NC(=O)c2ccc(Cl)cc2)cc1C(=O)c1ccccc1 | 3.9% | 2.2% | ? | 10.7 | 16.9µM* | 5.5% | -7.5%
C/C(=N\NC(=O)CNc1cccc(Cl)c1C)C1CC1 | -9.8% | -0.5% | -0.2% | 0.7 | 21.3µM* | ? | ?
CC(NC(=O)C1CCN(C(=O)c2cccs2)CC1)c1ccc(S(N)(=O)=O)cc1 (centres undefined) | -5.6% | -2.1% | 7.3% | 5.1 | ? | -32.5% | ?
COc1cc(S(=O)(=O)Nc2ccc(C)cc2)ccc1N=Cc1c(C)c(C#N)c(=O)n(C)c1O | 0.9% | ? | 3.4% | 1.7 | -2.4% | . | .
